biological target: Homeobox protein Hox-A13 (Mus musculus) (UniProt Q62424); test: disruptors of Hoxa13 oligonucleotide interaction – biochemical, fluorescence polarization, labeled oligonucleotide, primary screen (AID 1185); details: Hoxa13:DNA binding, 15 min, higher = more signal, called active from +8 up or from −8 down
Sequence (Q62424 whole entry, looked up): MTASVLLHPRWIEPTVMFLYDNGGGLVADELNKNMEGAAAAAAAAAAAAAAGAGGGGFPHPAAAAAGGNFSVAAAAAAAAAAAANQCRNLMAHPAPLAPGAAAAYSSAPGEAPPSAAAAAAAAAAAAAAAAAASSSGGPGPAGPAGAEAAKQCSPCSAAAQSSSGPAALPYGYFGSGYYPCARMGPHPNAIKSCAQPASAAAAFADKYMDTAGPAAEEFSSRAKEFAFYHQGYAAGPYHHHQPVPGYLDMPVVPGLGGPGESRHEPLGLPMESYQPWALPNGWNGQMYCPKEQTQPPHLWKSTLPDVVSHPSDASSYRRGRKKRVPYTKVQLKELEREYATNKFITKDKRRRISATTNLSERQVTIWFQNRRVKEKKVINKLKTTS

z-score, inactive:
C=CCNC(=O)[C@H]1[C@@H]2C(=O)O[C@@H](c3ccccc3)[C@@H](c3ccccc3)N2[C@@H](c2ccccc2OCCO)[C@]12C(=O)N(C(=O)OCCOC)c1ccc(C#CCNC(N)=O)cc12 -1.33, O=C1c2ccccc2[C@](Cc2ccccc2I)(C(=O)NCC(F)(F)F)[C@H](c2ccc(CO)cc2)N1Cc1ccccc1C(F)(F)F -2.47, Cc1ccc(N2C(=O)c3ccccc3[C@@H](C(=O)NCC(F)(F)F)[C@@H]2c2ccc(CO)cc2)nc1 -0.71, [N-]=[N+]=NCc1ccccc1C[C@@]1(C(=O)N2CCOCC2)N=C(c2ccc(OCCCO)cc2)O[C@@H]1c1ccccc1N=[N+]=[N-] -0.217, C=C(CCCC)/C(=C/C[C@@H](OC(=O)c1ccncc1)c1cccc(OCCO)c1)c1cc(C(=O)OC)ccc1OC -3.11, C=C(CCCC)C(=O)CC[C@@H](OC(C)=O)c1ccccc1OCCO -4.53, CCOC(=O)C1=CC[C@@H](c2ccc(-c3ccc(OCc4ccccc4)cc3)c(OC)c2)N(S(=O)(=O)c2ccc(C)cc2)[C@H]1c1ccccc1 -0.242, CC(C)[C@H]1NC(=O)[C@@]23C(=O)N[C@@H](Cc4ccccc4)C2[C@H](C)[C@@]2(C)O[C@H]2C3/C=C/C/C=C\CNC(=O)[C@H](C)NC1=O (stereo partly specified) -6.31, CC(=O)NCCCC[C@@H]1NC(=O)[C@H]2C[C@@H](C(=O)NCCCCCCN(C)C)[C@@H](c3cccc(OCCO)c3)N2C1=O -2.84, C/C(=N\O)C(=O)NCCCCCNC(=O)OCc1ccccc1 -0.408, COCCOC(=O)N1C(=O)[C@@]2(c3cc(C#CC4=CCCCC4)ccc31)[C@H](C(=O)NC[C@H](O)c1ccccc1)[C@H]1C(=O)O[C@H](c3ccccc3)[C@H](c3ccccc3)N1[C@@H]2c1ccc(OCCO)cc1 2.05, COCCOC(=O)N1C(=O)[C@@]2(c3cc(C#CC4(O)CCCCCC4)ccc31)[C@H](C(=O)N1CCCCCCC1)[C@H]1C(=O)O[C@H](c3ccccc3)[C@H](c3ccccc3)N1[C@@H]2c1ccc(O)cc1 3.51, C=C(COC)/C(=C/C[C@@H](OC(C)=O)c1cccc(OCCO)c1)c1cc(C(=O)OC)ccc1OC -4.24, C=CCC(OC(C)=O)[C@@H]1[C@@H](N(Cc2ccc(-c3cccc(C(F)(F)F)c3)o2)C(=O)Cc2ccc(F)cc2)c2cc(OCCCO)ccc2N1C(=O)c1ccc(-c2ccccc2)cc1 (stereo partly specified) -1.2, CC(C)[Si]1(C(C)C)O[C@@H](c2ccccc2)c2cc(C3CC3)nc(-c3ccc(Oc4ccccc4)cc3)c21 0.0985, Cc1ccc([C@@H]2CC=C(C(=O)O)[C@H](c3ccccc3)N2S(=O)(=O)c2ccc(C)cc2)cc1 -7.09, CCOC(=O)C[C@H]1[C@H](OC(=O)c2ccccc2-c2ccccc2)[C@@H](NC(=O)C2CCCCC2)c2cc(OCCCO)ccc2N1C(=O)c1ccccc1 -3.05, Cc1ccc(S[C@]2(C(=O)NCCCN(C)C)CC(=O)N(Cc3ccccc3)[C@@H]2c2ccc(CO)cc2I)cc1 -2.06, CCCC=C(CCC)[C@@H](NC(=O)c1ccc(C(F)(F)F)cc1)c1ccccc1 -0.261, NC(=O)NCC#Cc1ccc2c(c1)[C@]1(C(=O)N2)[C@H](c2ccccc2OCCO)N2[C@H](c3ccccc3)[C@H](c3ccccc3)OC(=O)[C@H]2[C@@H]1C(=O)N1CCN(c2ncccn2)CC1 0.487, C=C(CCCC)/C(=C/C[C@H](OC(=O)c1ccncc1)c1cccc(OCCO)c1)c1cc(C(=O)OC)ccc1OC -4.52, CN1CCC(CCCO)=CC1C1CC1 (stereo unspecified) -1.63, COc1ccc([Si](C)(C)[C@H]2[C@H](CC(=O)N(CCO)Cc3ccccc3)O[C@@]3(C(=O)N(C)c4ccccc43)[C@@H]2C)cc1 -6.95, CN1C2C=C(c3ccc(CO)cc3)C(C3C(=O)N(C(N)=O)C(=O)C32)C1c1cccs1 (stereo unspecified) -5.19, O=C/C=C/c1ccccc1Cl -0.26, COCCOC(=O)N1C(=O)[C@@]2(c3cc(C#CCCO)ccc31)[C@H](C(=O)N1CCCCCCC1)[C@H]1C(=O)O[C@H](c3ccccc3)[C@H](c3ccccc3)N1[C@@H]2c1ccc(O)cc1 -0.579

Reference: PubChem BioAssay
